An excerpt weighted towards active compounds, which were near 19% of everything screened.
Pf growth 96h = P. falciparum growth inhibition at 96 hour, primary screen for plastid delayed-death inhibitors. P. falciparum luciferase reporter growth, 96 h. Potency, µM (series often up to 28.7 µM), inactives show top-dose activity change, negative = inhibition, actives largely listed as inhibitors. 320,000 tested, 6.9% active; note: potency is the fitted concentration of half-maximal effect; % is set by controls: 0 for no effect and ±100 for the full control effect
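P. falciparum expressing integrated firefly luciferase grown in erythrocytes (2% hematocrit, 0.05% parasitemia final) with compounds for 96 hours at 37 C, 5% CO2. Growth inhibition read as loss of luminescence after adding luciferase detection reagent.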
Pf growth 48h = inhibits P. falciparum growth in the first generation, 48 h | P. falciparum luciferase growth in erythrocytes, 48 h | Potency, µM (top dose mostly 28.7 µM), without a hit: at the highest dose activity change, negative = inhibition, usual class: inhibitors | 310,000 tested, 5.9% active; note: potency is the fitted concentration of half-maximal effect; % is set by controls: 0 for no effect and ±100 for the full control effect
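In quantitative HTS format, infected erythrocytes bearing luciferase-reporter parasites were treated for a single generation at 37 C. Luminescence after adding detection reagent served as the growth measure.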
CHX counter = affects cycloheximide protein synthesis inhibition readout, counter-screen | 300,000 tested, 12% active | max response, % | cell reporter, cycloheximide protein synthesis inhibition counterscreen | AID 2314; in the data active = max response mostly above about 13%, no sharp cut-off; inactive = mostly below about 14%; note: read at 38.3 µM for the half of the compounds with a filed dose; 0% is about no effect
SARS PLpro yeast = inhibitors of SARS-CoV papain-like protease in yeast. S. cerevisiae expressing SARS-CoV PLpro, growth rescue. Potency, µM (series often up to 32.9 µM), without a hit: top-dose activity, positive = growth rescue, actives largely listed as activators. 330,000 tested, 0.19% active. AID 485353; calls by dose curve; note: potency is the fitted concentration of half-maximal effect; 0% is about no effect; nearly all actives have a fitted effect of over 55% in size
Shiga inhibitor = Shiga toxin inhibition. Vero cells, Shiga toxin protein synthesis inhibition reporter. inhibition, % at 38.7 µM. 290,000 tested, 9.2% active. AID 2315; in the data active = inhibition mostly above about 28%, no sharp cut-off; inactive = mostly below about 43%; note: 0% is about no effect
AMA1 RON2 block = disrupts binding of P. falciparum AMA1 to RON2; AlphaScreen AMA1-biotinylated RON2 peptide binding; Potency, µM (top dose mostly 58.2 µM), for inactives: top-dose activity change, negative = inhibition, hits mostly inhibitors; 360,000 tested, 0.2% active;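 note: potency is the fitted concentration of half-maximal effect; 0% = vehicle wells and -100% = peptide control; nearly all actives have a fitted effect of over 45% in size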
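AMA1 (3D7) with his tag at 25 nM final met compounds first, then biotinylated RON2 peptide at 25 nM; detection used donor plus acceptor beads, 10 µg/mL apiece, read by AlphaScreen after 30 min at room temperature.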
* marks the source's active call; other numbers are inactive results; i = inactive; ? = inconclusive; . = no result given; [ ] = dose if it differs, or a comment. Unless noted, calls come from the whole dose curve; as a rule, active = well fitted curve in the direction sought with a large enough effect; inconclusive = small, poorly fitted or top-dose-only effect, or another doubt; inactive = no such curve, though single readings can be large; an effect the other way counts as inactive or inconclusive.

SMILES	Pf growth 96h	Pf growth 48h	CHX counter	SARS PLpro yeast	Shiga inhibitor	AMA1 RON2 block
Cc1ccc(Cl)cc1NC(=S)N(CCCN1CCOCC1)Cc1ccco1	?	?	6	2%	-8	-23%
CC(C)NC(=O)C1(C)CCCN1Cc1csc2ccccc12 (stereo not drawn)	.	.	.	.	.	-8%
Cc1ccc(NC(=O)C2CC(=O)Nc3ncnn32)cc1Cl (stereo not drawn)	47%	6%	-2	-1%	-2	25%
COc1cc(/C=C/c2ccc3cccc(O)c3n2)ccc1O	?	-61%	55*	-11%	68*	93%
Cc1nnc(SCC(=O)NC(=O)Nc2ccc3c(c2)OCCO3)s1	-5%	109%	30*	0%	45*	-17%
O=C(N/N=C/c1ccc([N+](=O)[O-])cc1)c1cc(C2CC2)[nH]n1	?	-20%	-1	1%	-17	-15%
CSC1=NC2C(N1)N(C)C(=O)N2C (stereo not drawn)	-13%	.	-2	0%	-14	18%
O=C(Nc1cccnc1)c1cc(-c2ccc3c(c2)OCO3)on1	163%	20%	30*	?	89*	19%
COc1ccccc1NC(=O)CCN1C(=O)c2ccccc2S1(=O)=O	34%	-2%	-3	-1%	-3	31%
Cc1ccc(C(=O)Nc2ccc3ccccc3n2)cc1	411%	176%	41*	10%	42*	-2%
CN(C(=O)COC(=O)c1cc2c(s1)CCCCC2)C1CCS(=O)(=O)C1 (stereo not drawn)	-7%	2%	-2	?	2	6%
CCOc1ccc(Nc2cc(=O)oc3ccccc23)cc1	1.7µM*	1.3µM*	9	-4%	24	-6%
COc1ccc(Nc2cc(C(=O)NCCCN3CCOCC3)c3ccccc3n2)cc1OC	37%	.	-2	4%	-6	-9%
O=C(Nc1cccnc1)c1cc(-c2ccc(F)cc2)on1	?	414%	53*	-1%	92*	-2%
COc1ccc(N2C(=O)N3[C@H](c4ccc(Cl)cc4)[C@@H]4C(=O)N(C5CCCCC5)C(=O)[C@@H]4[C@]3(C)C2=O)cc1	2.3µM*	?	-3	7%	17	-8%
CCN1C(=NCc2cc(OC)c(OC)c(OC)c2)N[C@@H](c2cccc(F)c2)C(C(=O)OC)=C1C	10µM*	5.2µM*	-2	8%	10	.
O=C(CC1NCCNC1=O)Nc1ccc([N+](=O)[O-])cc1 (stereo not drawn)	33%	8%	1	1%	9	0%
COc1ccccc1NC(=O)Nc1ccnn1C1CCN(C(=O)c2cscn2)CC1	?	-16%	32*	1%	29	-4%
O=C(N/N=C\c1cccnc1)c1ccccc1O	-2%	3%	23*	2%	33*	6%
O=C(NCCc1ccccc1)c1ccc(Cl)nc1	-27%	388%	33*	-9%	60*	3%
CCc1cccc(C)c1NC(=O)CN(C)S(=O)(=O)c1ccc(-c2ccc(=O)[nH]n2)s1	?	?	2	?	-2	6%
Cc1cccc(CCNc2nc3ccc(C)cc3n3cnnc23)c1	?	161%	30*	-3%	74*	-8%
Cc1ccccc1NC(=O)C(=O)Nc1ccccc1C	173%	125%	23*	-1%	49*	-3%
Cc1noc(C)c1-c1ccc2ncnc(NCc3cccc(C(F)(F)F)c3)c2c1	.	.	16	.	28	.
CC(C)C(=O)Nc1ccc(Nc2ccccc2)cc1	-31%	18%	17*	-22%	15	-5%
SMILES	Pf growth 96h	Pf growth 48h	CHX counter	SARS PLpro yeast	Shiga inhibitor	AMA1 RON2 block
Cc1ccc(S(=O)(=O)N2CCCCC2)cc1C(=O)NCCCN1CCOCC1	18%	-21%	-5	1%	-12	3%
CO[C@]1(C)C[C@H]2O[C@]1(C)n1c3ccccc3c3c4c(c5c6ccccc6n2c5c31)C(=O)N(C)C4	.	.	-7	.	-6	.
COC(=O)C1=C(C)N(Cc2ccccc2)C(=NCCc2ccccn2)N[C@H]1c1cccc(F)c1	8.3µM*	12µM*	-3	?	-7	89%
COc1ccc([C@]23Cc4ccccc4C(O2)c2c(cc(-c4ccccc4)oc2=O)O3)cc1	?	?	10	0%[6.58 µM]	i	.
COc1ccccc1C(CNC(=O)c1cccc(S(=O)(=O)NCc2ccccc2)c1)N(C)C (stereo not drawn)	?	3%	.	0%	.	41%
S=C(Nc1ccccc1)Nc1ccc2cn[nH]c2c1	102%	102%	46*	-2%	55*	28%

Screens from PubChem.
